# The list is not random: actives were taken first. Their share in the collection is about 0.85%.
# Akt phos inh: blocks phosphorylation of Akt. activity change, % for hits at 50 µM. Neuro2A IGF-stimulated pAkt S473 HTRF, 20 min; hits give low values. 360,000 compounds, 0.32% hits. AID 651550; in the data active = activity change below about -80%; inconclusive = mostly about -51% to -80%; also: % is scaled to controls: 0 for no effect and ±100 for the full control effect
#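 Neuro2A cells (4,500/well, DMEM with 0.5% FBS) were treated with compound at a single 50 µM final concentration, stimulated with 6 nM IGF for 20 min at 37 °C, and lysed. Phospho-Akt Ser473 was read by HTRF as 665/615 ratio ×10^4.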
# Mm-Cpn inhibitor: blocks the Methanococcus maripaludis chaperonin Mm-Cpn; 330,000 compounds, 0.031% hits; Potency, µM (titrated, usually from 76.9 µM), for inactives: at the top dose activity, negative = inhibition, usual class: inhibitors; purified Mm-Cpn ATPase, ADP Transcreener TR-FRET; also: potency is read from the fitted curve at half-maximal effect; % is scaled to controls: 0 for no effect and ±100 for the full control effect; nearly all actives have a fitted effect of over 80% in size
#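 Reaction buffer contained 30 mM Tris pH 7.4, 100 mM KCl, 5 mM MgCl2 and 1 mM DTT. Mm-CPN (25 nM final) hydrolysed 10 uM ATP over 30 min at 37°C; ADP was read by HTRF.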
# GRP78 ERSR act: ER stress response induction in glioma; U87-MG GRP78 promoter luciferase reporter, 16 h; Potency, µM, without a hit: at the top dose activation, actives largely listed as activators; 420,000 compounds, 0.02% hits; also: potency is read from the fitted curve at half-maximal effect; series mostly up to about 76 µM; % of control where 0% means no effect; nearly all actives have a fitted effect of over 35% in size
#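 Stably transfected U87-MG human glioma cells carrying a GRP78-based luminescent sensor were seeded at 1000 cells/well, pin-dosed with compounds and incubated 16 h. Luciferase reagent was then added, and end-point luminescence was read after 10 min at room temperature.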
# GLS inh: blocks human kidney-isoform glutaminase activity; O94925; Potency, µM (highest dose often 45.5 µM), for inactives: at the top dose activity change, negative = inhibition, actives largely listed as inhibitors; GLS enzymatic activity, qHTS titration; 410,000 compounds, 0.21% hits; also: potency is read from the fitted curve at half-maximal effect; % is scaled to controls: 0 for no effect and ±100 for the full control effect
# Target sequence (O94925 whole entry, looked up, canonical isoform): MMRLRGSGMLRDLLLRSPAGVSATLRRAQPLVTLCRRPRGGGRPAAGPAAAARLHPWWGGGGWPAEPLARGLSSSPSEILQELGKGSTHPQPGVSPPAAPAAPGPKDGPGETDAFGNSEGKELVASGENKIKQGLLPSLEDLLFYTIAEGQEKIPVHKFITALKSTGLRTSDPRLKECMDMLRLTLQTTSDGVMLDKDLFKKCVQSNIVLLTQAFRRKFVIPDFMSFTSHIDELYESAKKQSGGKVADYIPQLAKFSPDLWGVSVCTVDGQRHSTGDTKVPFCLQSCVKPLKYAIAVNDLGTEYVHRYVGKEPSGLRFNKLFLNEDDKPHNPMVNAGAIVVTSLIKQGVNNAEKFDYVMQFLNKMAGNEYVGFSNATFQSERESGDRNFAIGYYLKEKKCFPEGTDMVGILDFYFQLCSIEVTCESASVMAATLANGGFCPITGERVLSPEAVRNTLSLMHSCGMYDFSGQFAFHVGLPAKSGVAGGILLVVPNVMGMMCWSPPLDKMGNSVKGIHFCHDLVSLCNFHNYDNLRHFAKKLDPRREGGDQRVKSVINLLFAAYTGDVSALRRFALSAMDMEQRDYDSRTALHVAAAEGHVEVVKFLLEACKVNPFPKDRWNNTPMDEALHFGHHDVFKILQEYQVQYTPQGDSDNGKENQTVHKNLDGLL
#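 hKGA in 45 mM KH2PO4 pH 8.2, 0.02% Tween-20 with pin-transferred compounds; 1 mM L-glutamine (stock) plus glutamate oxidase/HRP/Amplex Red coupling added. Fluorescence read initially and after 30 min at RT.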
# mIDH1 inhibitor: inhibitors of human mutant IDH1 R132H. O75874. IDH1-R132H enzyme, NADPH consumption, diaphorase/resazurin fluorescence. Potency, µM (top dose mostly 76.6 µM), without a hit: at the top dose activity change, negative = inhibition, usual class: inhibitors. 390,000 compounds, 0.093% hits; also: potency is read from the fitted curve at half-maximal effect; % is scaled to controls: 0 for no effect and ±100 for the full control effect; nearly all actives have a fitted effect of over 65% in size
#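 IDH1-R132H (0.5 ug/mL dispensed) in pH 7.5 Tris buffer was preincubated 30 min with compound, then given a substrate mix of 0.016 mM NADPH and 2 mM alpha-KG for 80 min at room temperature; remaining NADPH was read by diaphorase/resazurin fluorescence.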
# CCT chaperon mod: modulators of cytosolic chaperonin (CCT/TRiC) activity. 360,000 compounds, 0.3% hits. activity change, % (concentration not given with the values), hits read low. AID 651819. purified chaperonin ATPase assay, HTRF ADP detection, 30 min; in the data active = activity change below about -30%; also: % is scaled to controls: 0 for no effect and ±100 for the full control effect
#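 TRiC (40 or 20 nM final, by batch activity) in 30 mM Tris pH 7.4, 100 mM KCl, 5 mM MgCl2, 1 mM DTT was treated with compound at 76 uM single dose, then 10 uM ATP, 30 min at 37 °C. ADP was read by HTRF Transcreener.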
# * hit, by the source's call; i = inactive; ? = inconclusive; . = not tested or not shown; [ ] = dose if it differs, or a comment. Unless noted, calls follow the shape of the dose curve; as a rule, active = well fitted curve in the direction sought with a large enough effect; inconclusive = small, poorly fitted or top-dose-only effect, or another doubt; inactive = no such curve, though single readings can be large; an effect the other way counts as inactive or inconclusive.
SMILES,Akt phos inh,Mm-Cpn inhibitor,GRP78 ERSR act,GLS inh,mIDH1 inhibitor,CCT chaperon mod
CCN1CCN(C(=O)c2ccc3c(=O)n(Cc4ccccc4OC)c(=S)[nH]c3c2)CC1,i,2%,-6%,11µM*,1%,-2
Cc1c(C(=O)NCCCc2ccncc2)cnn1-c1nccc(-c2ccccc2F)n1,.,.,-5%,.,.,.
Cc1cccc(N(CC(N)=O)C2SC(=O)NC2=O)c1 (configuration not stated),-106%*,-1%,-4%,13%,-2%,-5
COCC(C)NC(=O)c1cccc(Cl)c1 (configuration not stated),-114%*,.,-7%,3%,2%,0
CCSc1cnn(-c2ccccc2)c(=O)c1SCC,i,?,-3%,10%,4%,0
CC(CN1CCOCC1)C(Cc1ccccc1)(Cc1ccccc1)C(=O)N1CCCC1 (configuration not stated),.,.,-3%,9%[99.4 µM],.,.
CCCCn1c(SCC(=O)Nc2cc(C)on2)nc2ccsc2c1=O,-101%*,-17%,-3%,-14%,8%,-2
COC(=O)c1c(OCc2ccccn2)cc(=O)n2c1CCN(Cc1ccc3c(c1)CCCN3C)CC2,.,.,-2%,.,.,.
CCOc1ccc2nc3c(cc2c1)CN(CCOC)C(=NC)S3,-88%*,-5%,-4%,7%,-8%,-2
Cc1cc(NC(=O)CSc2nc3ccsc3c(=O)n2CCCCC(=O)O)no1,i,0%,-5%,2%,-4%,-1
Cc1ccc(OCC(=O)c2c(N)n(C)c(=O)n(C)c2=O)c([N+](=O)[O-])n1,i,-2%,4%,14µM*,7%,-1
CN(CCO)c1nc2c(c(=O)n(Cc3ccc(Cl)cc3)c(=O)n2C)n1C,i,-3%,-5%,8.9µM*,4%,-1
NC(=S)Nc1cc(Cl)ccc1Cl,i,-1%,-2%,1%,-4%,-4
COc1cccc(CNC(=O)c2c(OC)cc(=O)n3c2CCN(C(=O)C2=C(C)OCCO2)CC3)c1,.,.,18%,.,.,.
COc1cc(/C=N\NC(=O)CNC(=O)C(c2ccccc2)c2ccccc2)ccc1O,i,-7%,-4%,11µM*,2%,1
Cc1ccc(-c2ccnc(-n3ncc(C(=O)N4CCCCC4c4cccnc4)c3C3CC3)n2)o1 (configuration not stated),.,.,-6%,.,.,.
Cc1ccc2[nH]nc(C(=O)N3CCOc4ccc(CN5CCc6sccc6C5)cc4C3)c2c1,.,.,-2%,.,.,.
CCCc1cc(=O)n2[nH]c(C)c(-c3ccccc3)c2n1,i,0%,-3%,19%,0%,-57*
CCOC(=O)c1cnn(-c2ccc(NS(=O)(=O)c3ccc(Cl)cc3)cc2)c1C(F)(F)F,i,-2%,-4%,?,2%,-98*
Cc1ccc(-c2csc3ncnc(-n4nnc5ccccc54)c23)cc1,i,0%,-4%,5%,1%,-4
COc1ccc(C2=Nn3c(nnc3-c3ccc(OC)cc3)SC2)cc1,i,1%,-4%,3%,4%,-2
CCOC(=O)C1C(c2ccc(O)c(OC)c2)NC(=S)NC1(O)C(F)(F)F (configuration not stated),i,1%,0%,50%,6%,0
Cc1cc(=O)[nH]c(SCn2nnc3ccccc3c2=O)n1,-99%*,-1%,-3%,7%,7%,0
CCOC(=O)c1c(NC(=O)CC2Nc3ccccc3NC2=O)sc(C)c1C (configuration not stated),i,1%,-2%,13µM*,1%,0
Cc1cccc(C(C)(C)C)c1OCCCCN1CCCC1,i,-2%,-6%,-6%,10%,-59*
SMILES,Akt phos inh,Mm-Cpn inhibitor,GRP78 ERSR act,GLS inh,mIDH1 inhibitor,CCT chaperon mod
CCNc1cc(=O)n(C)c(=O)n1C,-122%*,0%,-5%,2%,2%,-1
O=C(NCCc1nnc2n1CCN(Cc1ccccn1)CC2)c1ccc(F)cc1,.,.,-6%,.,.,.
Cc1cc(N)n(-c2ncnc3scc(-c4ccc(Cl)cc4)c23)n1,-82%*,3%,-6%,13%,-1%,-1
COCc1c(C(=O)NC2CCCC2)cnn1-c1nccc(-c2cccs2)n1,.,.,1%,.,.,.
Cc1ccccc1C1(CC(=O)N2CCC[C@H]2C(N)=O)CC(=O)N(C2CCCC2)C1=O (some centres not stated),.,.,0%,.,.,.
CO[C@H]1[C@H](NC(=O)c2ccsc2)c2ccccc2C12CCN(Cc1cc(Cl)ccc1O)CC2,.,.,0%,.,.,.
Cc1ccc(-n2cc3c(-c4cccc(Br)c4)nnc(C)c3n2)cc1,-102%*,0%,-7%,8%,-6%,-5
CC(=O)Nc1ccc2c(c1)Cc1c-2cc(Cl)c(NC(C)=O)c1Cl,i,.,-3%,-3%,-3%,-1
COc1ccc2nc(N3CCC(O)CC3)c(C#N)cc2c1,i,-1%,?,-15%,14%,-1
Cc1oc2ncn(C)c(=O)c2c1C(=O)NC(C)c1ccccc1 (configuration not stated),.,.,-1%,11µM*,13%,.
CCOC(=O)c1c(P(=O)(N2CCOCC2)N2CCOCC2)noc1N,i,0%,-4%,-22%,4%,-54*
CC1(C)C2CCC1(C)C(OC(=O)CSc1nc(N)cc(=O)[nH]1)C2 (configuration not stated),.,-2%,-4%,3%,4%,-70*
Cn1cc(CN2CCOc3ccc(C(O)C4CCCCC4)cc3C2)cn1 (configuration not stated),.,.,-6%,.,.,.
Cc1ccccc1C(=O)Nc1nc(=S)ss1,i,-15%,-2%,-4%,6%,-57*
CCN1CCC(N[C@H]2C[C@@H](C(=O)NC)N(Cc3cccc4ccccc34)C2)CC1,.,.,-4%,.,.,.
O=C(O)c1ccccc1-c1ccc(/C=c2\sc3nc4cc(Br)cnc4n3c2=O)o1,.,-4%,-5%,13µM*,9%,3
Cn1c(NCCCN2CCOCC2)nc2c1c(=O)n(Cc1ccc(Cl)cc1Cl)c(=O)n2C,i,-1%,-7%,2.5µM*,-1%,-2
CCCCCC(=O)Nc1cc(S(=O)(=O)O)cc2cc(S(=O)(=O)O)cc(O)c12,i,.,-3%,1.8µM*,5%,-2
COc1cccc(N2CCN(C(c3ccccn3)c3nnnn3C(C)(C)C)CC2)c1 (configuration not stated),-105%*,-1%,-2%,-4%,-4%,0
CCOC(=O)c1cc(Br)c(=O)n2ccccc12,i,28µM*,-4%,-7%,3%,-2
O=C(c1cnccn1)N1CCC2(CCCN(C(c3ccccc3)c3ccccc3)C2)CC1,.,.,45µM*,.,.,.
COCc1c(C(=O)N2CCN(C)CC2)cnn1-c1ncc2c(n1)-c1ccccc1CCC2,.,.,-3%,.,.,.
